# ChEMBL document CHEMBL4513141, “CO-ADD screening of NIH (USA) - Clinical Collection” (2021)
# Out of some 23,000 compounds screened, about 30 (0.1%) showed an effect of 50% or more. The sample holds strong results, similar compounds and a random draw of the others, so the mix is not that of the screen. Measured potencies and affinities stand elsewhere.
# System: Pseudomonas aeruginosa
# Conditions: Concentration 20 uM; ASSAY_TEST Inhibition of Bacterial Growth; detection method Absorption (OD600); MEDIA CAMHB; plate type 384well; NBS; CORNING #3640; time 18 hr
row,Structure (SMILES),Inhibition [%]
1,CCOC(=O)OC(C)OC1=C(C(=O)Nc2ccccn2)N(C)S(=O)(=O)c2ccccc21 (stereo unspecified) [AMPIROXICAM],53.02
2,Cc1cnc(NC(=O)C2=C(O)c3ccccc3S(=O)(=O)N2C)s1 [MELOXICAM],4.04
3,O=c1c(O[C@@H]2O[C@H](CO)[C@H](O)[C@H](O)[C@H]2O)c(-c2ccc(O)c(O)c2)oc2cc(O)cc(O)c12 [HYPEROSIDE],12.67
4,Cl.Nc1c2c(nc3ccccc13)CCCC2 [TACRINE HYDROCHLORIDE],19.73
5,CCOC(=O)[C@@H](CCc1ccccc1)N[C@@H](C)C(=O)N1CCC[C@H]1C(=O)O.O=C(O)/C=C\C(=O)O,1.23
6,CCOC(=O)[C@H](CCc1ccccc1)N[C@@H](C)C(=O)N1[C@H](C(=O)O)C[C@@H]2CCC[C@@H]21,53.62
7,CCOC(=O)[C@H](CCc1ccccc1)N[C@@H](C)C(=O)N1Cc2ccccc2C[C@H]1C(=O)O.Cl [QUINAPRIL HYDROCHLORIDE],14.62
8,CN1C(C(=O)Nc2ccccn2)=C(O)c2ccccc2S1(=O)=O.O,7.03
9,C[C@@H]1O[C@@H](OC[C@H]2O[C@@H](Oc3c(-c4ccc(O)c(O)c4)oc4cc(O)cc(O)c4c3=O)[C@H](O)[C@@H](O)[C@@H]2O)[C@H](O)[C@H](O)[C@H]1O [RUTIN],17.85
10,O=c1c(O[C@@H]2O[C@H](CO)[C@@H](O)[C@H](O)[C@H]2O)c(-c2ccc(O)c(O)c2)oc2cc(O)cc(O)c12 [ISOQUERCETIN],60.53
11,N[C@@H]1CONC1=O [CYCLOSERINE],60.23
